From PubChem BioAssay (NCI)
This is part of a sample that, as a whole, favours compounds with a hit. Of some 83,000 tested, about 20% had one in any assay.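 For each line, cells grew in 96-well plates with the test compound present at a single concentration for 48 hours.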 Active and inactive are the calls of the source. How the source made its calls: active means growth percent below 10; inactive means the rest.

Assays:
Assay in all cases: NCI-60 one-dose screen, 48 h (100 = growth as untreated, 0 = no growth, -100 = all killed)
Details in all cases: 10 µM unless noted
[1] = tested on: HCT-15 colon
[2] = tested on: HT29 colon
[3] = tested on: SNB-75 CNS
[4] = tested on: SNB-19 CNS
[5] = tested on: U251 CNS
[6] = tested on: SK-MEL-5 melanoma
[7] = tested on: UACC-62 melanoma
[8] = tested on: LOX IMVI melanoma
[9] = tested on: SK-MEL-28 melanoma
[10] = tested on: SK-MEL-2 melanoma
[11] = tested on: EKVX NSCLC
[12] = tested on: SN12C renal
[13] = tested on: UO-31 renal
[14] = tested on: TK-10 renal
[15] = tested on: ACHN renal
[16] = tested on: CAKI-1 renal
[17] = tested on: A498 renal
[18] = tested on: CCRF-CEM leukemia
[19] = tested on: MOLT-4 leukemia

Measured: growth

Cc1[nH]c(-c2cc(N)ccc2Cl)c2c1C(=O)CCCC2
inactive: [1] 17.7% | [2] 12.8% | [4] 35.6% | [5] 38.5% | [7] 15.7% | [9] 59.1% | [10] 31% | [11] 36.5% | [12] 35% | [13] 10.1% | [15] 19.8% | [17] 27% | [18] 52.3% | [19] 52.7%
active: [3] 1.7% | [6] 1.73% | [8] 3.58% | [14] 1.81% | [16] 2.45%

Cc1ccc(NC(=O)/C=C/c2ccccc2)c(C(N)=O)c1
inactive: [1] 33.6% | [2] 14.1% | [3] 11.3% | [4] 40.5% | [5] 28.8% | [7] 44.2% | [8] 51.2% | [9] 33.1% | [10] 67% | [11] 64.1% | [12] 53.1% | [13] 46.7% | [14] 92.9% | [15] 57.7% | [17] 53.8% | [19] 30.7%
active: [6] 6.05% | [16] 6.55% | [18] 7.23%

O=C1/C(=C/N2N=C(c3ccc4ccccc4c3)CC2c2ccccc2O)SC(=S)N1c1cccnc1 (stereo not drawn)
active: [3] -4.45%
inactive: [1] 12.4% | [2] 10.7% | [4] 40.1% | [5] 16.1% | [6] 64% | [7] 66.2% | [8] 27.5% | [9] 78.6% | [10] 100% | [11] 43.2% | [12] 39.5% | [13] 11.6% | [14] 60.1% | [15] 43.6% | [16] 41.9% | [17] 14.3% | [18] 11.7% | [19] 19.2%

O=C1CC[C@H](c2ccc(O)c3c2C(=O)[C@@H]2O[C@@H]2C3=O)c2cccc(O)c21
inactive: [1] 42.5% | [3] 81.3% | [4] 92% | [5] 78.7% | [6] 92.6% | [7] 39.4% | [10] 69.5% | [11] 102% | [12] 54.6% | [17] 85% | [19] 45.1%
active: [2] -17.2% | [8] -62.6% | [9] -7.72% | [13] -77.4% | [14] 3.89% | [15] -42% | [16] 2.61% | [18] -2.85%

CCOC(=O)n1cc(-c2nonc2-c2cn(C)c3ncccc23)c2ccccc21
inactive: [1] 60.2% | [2] 79.5% | [3] 61.6% | [4] 89.3% | [5] 83.2% | [6] 77.3% | [7] 64.6% | [8] 84.3% | [9] 104% | [10] 90.1% | [11] 61.2% | [12] 87.1% | [13] 58.4% | [14] 98.3% | [15] 80.1% | [16] 58.1% | [17] 99% | [18] 86.6% | [19] 69.8%

Nc1ccc(-c2cc3c(Nc4ccc(Oc5cccc(C(F)(F)F)c5)c(Cl)c4)ncnc3s2)cc1
inactive: [1] 44.6% | [2] 64% | [3] 78.1% | [4] 89.8% | [5] 79% | [6] 70.9% | [7] 81.9% | [8] 50.1% | [9] 83.1% | [10] 88.1% | [11] 54.8% | [12] 57.3% | [13] 47.3% | [14] 90.3% | [15] 60.5% | [16] 60.3% | [17] 89.5% | [18] 48.9% | [19] 48.2%

O=c1nc2oc3ccc4ccccc4c3cc-2s1
active: [3] -16.1% | [17] -1.24%
inactive: [1] 32.4% | [2] 15.2% | [4] 31.9% | [5] 12.5% | [6] 10.8% | [7] 37.6% | [8] 33.5% | [9] 56.7% | [10] 31.9% | [11] 46.1% | [12] 41.1% | [13] 46.9% | [14] 54.7% | [15] 41% | [16] 22.1% | [18] 13.7% | [19] 25.1%

O=C1c2ccccc2C(=O)c2c(N=Nc3[nH]c(=S)[nH]c3O)cccc21
active: [2] 9.93% | [3] -20.2% | [17] -6.1%
inactive: [1] 23.2% | [4] 28.9% | [5] 12.8% | [6] 13.8% | [7] 32.5% | [8] 34.1% | [9] 52% | [10] 24.4% | [11] 41.6% | [12] 35.3% | [13] 26.9% | [14] 54.1% | [15] 41.4% | [16] 20.6% | [18] 14.1% | [19] 16%

COc1ccc(S(=O)(=O)N2CCCCCC2)cc1NC(=O)c1[nH]c(C)c2c1CCCCC2=O
inactive: [1] 12.8% | [2] 16.8% | [4] 38.2% | [5] 29.9% | [7] 15.8% | [9] 49.8% | [10] 43.4% | [11] 38.4% | [12] 36.9% | [13] 12.1% | [14] 15.3% | [15] 25.2% | [16] 12.7% | [18] 33.7% | [19] 30.6%
active: [3] 4.93% | [6] -43.8% | [8] -33.6% | [17] -25.6%

CC(=O)Nc1ccc(-n2c(O)c(/C=N/NC(=O)Cc3ccccc3Nc3c(Cl)cccc3Cl)sc2=S)cc1
inactive: [1] 103% | [2] 104% | [3] 89.6% | [4] 96.4% | [5] 90.4% | [6] 96.2% | [7] 95.4% | [8] 84.2% | [9] 111% | [10] 113% | [11] 100% | [12] 104% | [13] 84.1% | [14] 112% | [15] 99.1% | [16] 84.9% | [17] 97.1% | [18] 96.7% | [19] 94.2%

CCOc1nc(-c2ccccc2)cc2c(O)c(C(=O)O)[nH]c(=O)c12
inactive: [1] 106% | [2] 104% | [3] 81.3% | [4] 94.3% | [5] 104% | [6] 90.6% | [7] 110% | [8] 95.2% | [9] 138% | [10] 95.3% | [11] 98.2% | [12] 111% | [13] 87.1% | [14] 134% | [15] 100% | [16] 105% | [17] 119% | [18] 83% | [19] 92.4%

Cc1ccc(OC(=O)c2ccc(Cl)cc2)cc1
inactive: [1] 102% | [2] 89.2% | [3] 77.1% | [4] 103% | [5] 102% | [6] 103% | [7] 94.7% | [8] 99.3% | [9] 106% | [10] 103% | [11] 99.1% | [12] 95.9% | [13] 102% | [14] 98.2% | [15] 95.6% | [16] 81.8% | [17] 114% | [18] 55.9% | [19] 113%

O=C(Nc1ccccc1Cl)c1ccc(NC2=C(Cl)C(=O)N(C3CCCCC3)C2=O)cc1
inactive: [1] 46.5% [30 µM] | [2] 37.4% [30 µM] | [3] 38.8% [30 µM] | [4] 62.1% [30 µM] | [5] 34.1% [30 µM] | [6] 54.4% [30 µM] | [7] 66.2% [30 µM] | [8] 23.7% [30 µM] | [9] 56.1% [30 µM] | [10] 104% [30 µM] | [11] 98.5% [30 µM] | [12] 97.6% [30 µM] | [13] 75.8% [30 µM] | [14] 88.5% [30 µM] | [15] 78.9% [30 µM] | [16] 20.5% [30 µM] | [17] 123% [30 µM] | [18] 39.6% [30 µM] | [19] 40.8% [30 µM]

Cc1ccc2c(C(C[N+](=O)[O-])c3ccccc3F)c(-c3ccccc3)[nH]c2c1 (stereo not drawn)
active: [2] 6.14%
inactive: [1] 25.7% | [3] 24.6% | [4] 49.1% | [5] 25.3% | [6] 48.1% | [7] 42.4% | [8] 36.4% | [9] 63% | [10] 15.4% | [11] 56.3% | [12] 54.5% | [13] 47.5% | [14] 70.6% | [15] 48.5% | [16] 32.9% | [17] 32.5% | [18] 28.6% | [19] 25.9%

COc1ccc(-n2nc(C)c3c(Nc4ccc(NC(=O)Nc5cccc(C(F)(F)F)c5)cc4)ncnc32)cc1
active: [1] 2.47% | [2] 1.63% | [3] -7.61% | [5] -49.7% | [6] -66.5% | [7] 3.5% | [8] -81.9% | [10] -21.1% | [13] -44.9% | [15] -10.2% | [16] -18.9% | [19] 8.98%
inactive: [4] 12% | [9] 11.6% | [11] 10.1% | [12] 22.5% | [14] 10.7% | [17] 48.5% | [18] 18.2%

O=C(COc1ccc(/C=C2\CSc3ccccc3C2=O)cc1)Nc1nccs1
active: [8] -28.3% | [18] -66.1% | [19] -30%
inactive: [1] 84.6% | [2] 74.7% | [3] 87.8% | [4] 82.1% | [5] 83% | [6] 142% | [7] 85.5% | [9] 124% | [10] 83.5% | [11] 129% | [12] 95.2% | [13] 75.7% | [14] 85.5% | [15] 104% | [16] 87.5% | [17] 159%

COc1ccc(-n2nc(C)c3c(Oc4ccc(NC(=O)Nc5c(Cl)cccc5Cl)cc4)ncnc32)cc1
inactive: [1] 105% | [2] 107% | [3] 93.6% | [4] 98.5% | [5] 96.9% | [6] 99.9% | [7] 98.4% | [8] 100% | [9] 106% | [10] 106% | [11] 95.8% | [12] 101% | [13] 86.5% | [14] 110% | [15] 106% | [16] 95.3% | [17] 99.1% | [18] 95.5% | [19] 106%
